The campaign covered roughly 5,500 compounds. About 2,000 (36%) were called active. Another 18% or so got no clear call; they are omitted. Cut-off read from the data, not from the text of the source: active = normalized growth mostly below about 0.91 (no sharp cut-off); inconclusive = no clear call, values can overlap the other calls; inactive = mostly above about 0.92. Some of the results follow.
Experiment: chemical genetic growth profiling, strain panel (AID 1159580);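 note: tested at 20 µM; growth read once vehicle control cultures reached saturation at 30 °C; 1 = growth at the plate median or of vehicle wells; lower values mean less growth of the strain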
Settings: S. cerevisiae deletion strains, growth OD

Measured: normalized growth

C/C(=N/NC(=S)NCC(C)(C)C)c1cc(F)cc(Cl)c1O
inactive: locus YAR019C, strain CDC15, stronger effect = lower value 0.963 | locus YBL105C, strain PKC1, stronger effect = lower value 0.961 | locus YBR135W, strain CKS1, stronger effect = lower value 0.956 | locus YBR136W, strain MEC1, stronger effect = lower value 0.959 | locus YBR160W, strain CDC28, stronger effect = lower value 0.97 | locus YDL017W, strain CDC7, stronger effect = lower value 0.953 | locus YDL028C, strain MPS1, stronger effect = lower value 0.959 | locus YDL101C, strain DUN1, stronger effect = lower value 0.967 | locus YDL108W, strain KIN28, stronger effect = lower value 0.972 | locus YDL132W, strain cdc53, stronger effect = lower value 0.98 | locus YDL214C, strain PRR2, stronger effect = lower value 0.942 | locus YDR052C, strain DBF4, stronger effect = lower value 0.971 | locus YDR054C, strain cdc34, stronger effect = lower value 0.976 | locus YDR226W, strain ADK1, stronger effect = lower value 0.965 | locus YDR477W, strain SNF1, stronger effect = lower value 0.928 | locus YER123W, strain YCK3, stronger effect = lower value 0.928 | locus YER133W, strain GLC7, stronger effect = lower value 0.955 | locus YFL009W, strain cdc4, stronger effect = lower value 0.966 | locus YFL029C, strain CAK1, stronger effect = lower value 0.953 | locus YFR003C, strain YPI1, stronger effect = lower value 0.963 | locus YFR019W, strain FAB1, stronger effect = lower value 0.992 | locus YFR028C, strain CDC14, stronger effect = lower value 0.961 | locus YGR040W, strain KSS1, stronger effect = lower value 0.922 | locus YGR052W, strain FMP48, stronger effect = lower value 0.938 | locus YGR092W, strain DBF2, stronger effect = lower value 0.716 | locus YHR079C, strain IRE1, stronger effect = lower value 0.784 | locus YHR082C, strain KSP1, stronger effect = lower value 0.964 | locus YHR205W, strain SCH9, stronger effect = lower value 0.941 | locus YIL147C, strain SLN1, stronger effect = lower value 0.963 | locus YJL095W, strain BCK1, stronger effect = lower value 0.852 | locus YJL128C, strain PBS2, stronger effect = lower value 0.952 | locus YJL157C, strain FAR1, stronger effect = lower value 0.936 | locus YJR016C, strain ILV3, stronger effect = lower value 0.961 | locus YJR066W, strain TOR1 (second series), stronger effect = lower value 0.868 | locus YJR066W, strain TOR1, stronger effect = lower value 0.894 | locus YKL048C, strain ELM1, stronger effect = lower value 0.946 | locus YKL067W, strain YNK1, stronger effect = lower value 0.962 | locus YKL101W, strain HSL1, stronger effect = lower value 0.923 | locus YKL193C, strain SDS22, stronger effect = lower value 0.966 | locus YKL203C, strain TOR2, stronger effect = lower value 0.94 | locus YLR133W, strain CKI1, stronger effect = lower value 0.884 | locus YLR403W, strain SFP1, stronger effect = lower value 0.837 | locus YML070W, strain DAK1, stronger effect = lower value 0.941 | locus YMR001C, strain CDC5, stronger effect = lower value 0.961 | locus YMR205C, strain PFK2 (second series), stronger effect = lower value 0.939 | locus YMR277W, strain FCP1, stronger effect = lower value 0.96 | locus YNL006W, strain LST8, stronger effect = lower value 0.972 | locus YNL020C, strain ARK1, stronger effect = lower value 0.837 | locus YNL161W, strain CBK1, stronger effect = lower value 0.956 | locus YNL183C, strain NPR1, stronger effect = lower value 0.947 | locus YNL207W, strain RIO2, stronger effect = lower value 0.962 | locus YNL222W, strain SSU72, stronger effect = lower value 0.959 | locus YNL307C, strain MCK1 (second series), stronger effect = lower value 0.883 | locus YOL078W, strain AVO1, stronger effect = lower value 0.974 | locus YOL136C, strain PFK27, stronger effect = lower value 0.948 | locus YOR061W, strain CKA2, stronger effect = lower value 0.869 | locus YOR119C, strain RIO1, stronger effect = lower value 0.984 | locus YOR231W, strain MKK1, stronger effect = lower value 0.837 | locus YOR329C, strain SCD5, stronger effect = lower value 0.964 | locus YPL031C, strain PHO85, stronger effect = lower value 0.915 | locus YPL153C, strain RAD53, stronger effect = lower value 0.913 | locus YPL204W, strain HRR25, stronger effect = lower value 0.92 | locus YPL209C, strain IPL1, stronger effect = lower value 0.959 | locus YPR025C, strain CCL1, stronger effect = lower value 0.965 | locus YPR106W, strain ISR1, stronger effect = lower value 0.989 | locus YPR111W, strain DBF20, stronger effect = lower value 0.968 | strain NNK1, stronger effect = lower value 0.973 | strain TSCII, stronger effect = lower value 0.956
active: locus YHR030C, strain SLT2, stronger effect = lower value 0.681 | locus YLR113W, strain HOG1, stronger effect = lower value 0.735 | locus YPL256C, strain CLN2, stronger effect = lower value 0.782

From PubChem BioAssay AID1159580 (chemical genetic matrix, 2015)
